Reference: PubChem BioAssay AID1159580 (chemical genetic matrix, 2015)
Among all 5,500 compounds or so, about 2,000 (36%) were called active. Roughly 18% stayed inconclusive and do not appear here. This is one part of the list. Values without a mark were called inactive. No stated cut-off is given here; in the data, active means normalized growth mostly below about 0.91 (no sharp cut-off); inconclusive means no clear call, values can overlap the other calls; inactive means mostly above about 0.92.

Test: chemical genetic growth profiling, strain panel (AID 1159580);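 further: tested at 20 µM; growth read once vehicle control cultures reached saturation at 30 °C; 1 = growth at the plate median or of vehicle wells; lower values mean less growth of the strain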
Conditions: S. cerevisiae deletion strains, growth OD

Nc1ccccc1C(=O)N/N=C\c1cc(Br)ccc1O
normalized growth (locus YAR019C, strain CDC15, hits give low values): 0.985
normalized growth (locus YBL105C, strain PKC1, hits give low values): 0.984
normalized growth (locus YBR135W, strain CKS1, hits give low values): 0.981
normalized growth (locus YBR136W, strain MEC1, hits give low values): 0.982
normalized growth (locus YBR160W, strain CDC28, hits give low values): 0.989
normalized growth (locus YDL017W, strain CDC7, hits give low values): 0.98
normalized growth (locus YDL028C, strain MPS1, hits give low values): 0.976
normalized growth (locus YDL101C, strain DUN1, hits give low values): 0.984
normalized growth (locus YDL108W, strain KIN28, hits give low values): 0.982
normalized growth (locus YDL132W, strain cdc53, hits give low values): 0.97
normalized growth (locus YDL214C, strain PRR2, hits give low values): 0.972
normalized growth (locus YDR052C, strain DBF4, hits give low values): 0.99
normalized growth (locus YDR054C, strain cdc34, hits give low values): 0.97
normalized growth (locus YDR226W, strain ADK1, hits give low values): 0.96
normalized growth (locus YDR477W, strain SNF1, hits give low values): 0.961
normalized growth (locus YER123W, strain YCK3, hits give low values): 0.877
normalized growth (locus YER133W, strain GLC7, hits give low values): 0.979
normalized growth (locus YFL009W, strain cdc4, hits give low values): 0.965
normalized growth (locus YFL029C, strain CAK1, hits give low values): 0.971
normalized growth (locus YFR003C, strain YPI1, hits give low values): 0.974
normalized growth (locus YFR019W, strain FAB1, hits give low values): 0.985
normalized growth (locus YFR028C, strain CDC14, hits give low values): 0.985
normalized growth (locus YGR040W, strain KSS1, hits give low values): 0.982
normalized growth (locus YGR052W, strain FMP48, hits give low values): 0.925
normalized growth (locus YGR092W, strain DBF2, hits give low values): 0.452 (active)
normalized growth (locus YHR030C, strain SLT2, hits give low values): 0.855
normalized growth (locus YHR079C, strain IRE1, hits give low values): 0.828
normalized growth (locus YHR082C, strain KSP1, hits give low values): 1.02
normalized growth (locus YHR205W, strain SCH9, hits give low values): 0.866
normalized growth (locus YIL147C, strain SLN1, hits give low values): 0.981
normalized growth (locus YJL095W, strain BCK1, hits give low values): 0.798
normalized growth (locus YJL128C, strain PBS2, hits give low values): 0.933
normalized growth (locus YJL157C, strain FAR1, hits give low values): 0.947
normalized growth (locus YJR016C, strain ILV3, hits give low values): 0.976
normalized growth (locus YJR066W, strain TOR1 (second series), hits give low values): 0.903
normalized growth (locus YJR066W, strain TOR1, hits give low values): 0.976
normalized growth (locus YKL048C, strain ELM1, hits give low values): 0.928
normalized growth (locus YKL067W, strain YNK1, hits give low values): 0.948
normalized growth (locus YKL101W, strain HSL1, hits give low values): 0.901
normalized growth (locus YKL193C, strain SDS22, hits give low values): 0.976
normalized growth (locus YKL203C, strain TOR2, hits give low values): 1.02
normalized growth (locus YLR113W, strain HOG1, hits give low values): 0.784 (active)
normalized growth (locus YLR133W, strain CKI1, hits give low values): 0.927
normalized growth (locus YLR403W, strain SFP1, hits give low values): 0.88
normalized growth (locus YML070W, strain DAK1, hits give low values): 0.901
normalized growth (locus YMR001C, strain CDC5, hits give low values): 0.986
normalized growth (locus YMR205C, strain PFK2 (second series), hits give low values): 0.939
normalized growth (locus YMR277W, strain FCP1, hits give low values): 0.976
normalized growth (locus YNL006W, strain LST8, hits give low values): 0.995
normalized growth (locus YNL020C, strain ARK1, hits give low values): 0.929
normalized growth (locus YNL161W, strain CBK1, hits give low values): 0.979
normalized growth (locus YNL183C, strain NPR1, hits give low values): 0.958
normalized growth (locus YNL207W, strain RIO2, hits give low values): 0.979
normalized growth (locus YNL222W, strain SSU72, hits give low values): 0.981
normalized growth (locus YNL307C, strain MCK1 (second series), hits give low values): 0.871
normalized growth (locus YOL078W, strain AVO1, hits give low values): 0.984
normalized growth (locus YOL136C, strain PFK27, hits give low values): 0.898
normalized growth (locus YOR061W, strain CKA2, hits give low values): 0.922
normalized growth (locus YOR119C, strain RIO1, hits give low values): 1.08
normalized growth (locus YOR231W, strain MKK1, hits give low values): 0.871
normalized growth (locus YOR329C, strain SCD5, hits give low values): 0.98
normalized growth (locus YPL031C, strain PHO85, hits give low values): 0.95
normalized growth (locus YPL153C, strain RAD53, hits give low values): 0.927
normalized growth (locus YPL204W, strain HRR25, hits give low values): 0.947
normalized growth (locus YPL209C, strain IPL1, hits give low values): 0.985
normalized growth (locus YPL256C, strain CLN2, hits give low values): 0.779 (active)
normalized growth (locus YPR025C, strain CCL1, hits give low values): 0.979
normalized growth (locus YPR106W, strain ISR1, hits give low values): 0.968
normalized growth (locus YPR111W, strain DBF20, hits give low values): 0.969
normalized growth (strain NNK1, hits give low values): 0.988
normalized growth (strain TSCII, hits give low values): 0.99
